Only some compounds are listed: those with a hit (about 21% of all), similar ones and a draw of the others.
NS1 inh = blocks influenza NS1 protein function. Potency, µM (series often up to 46.1 µM). hit rate 0.4% among 270,000; calls by dose curve; also: actives are rising curves; nearly all actives have a fitted effect of over 50% in size
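Growth recovery, yeast-based: influenza A NS1 expressed in S. cerevisiae causes slow growth, and suppressors are detected by OD600. The parent strain without NS1 is used as positive control.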
Shiga toxin inh = blocks Shiga toxin action in Vero cells. Vero cells, Shiga toxin protein synthesis inhibition reporter. inhibition, % at 38.7 µM. hit rate 9.2% among 290,000. AID 2315; in the data active = inhibition mostly above about 28%, no sharp cut-off; inactive = mostly below about 43%
Pf growth 48h = P. falciparum growth inhibition at 48 hours (one generation); AID 504832; hit rate 5.9% among 310,000; Potency, µM (series often up to 28.7 µM), actives largely listed as inhibitors; P. falciparum luciferase growth in erythrocytes, 48 h
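Here the parasites carry a stable luciferase gene and grow inside erythrocytes in Albumax-based RPMI medium with compound for one erythrocytic cycle. Activity is scored as loss of luminescent signal.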
CHX counter = counter-screen for Shiga toxin inhibitors: cycloheximide protein synthesis inhibition; max response, %; hit rate 12% among 300,000; AID 2314; cell reporter, cycloheximide protein synthesis inhibition counterscreen; in the data active = max response mostly above about 13%, no sharp cut-off; inactive = mostly below about 14%; also: read at 38.3 µM for the half of the compounds with a filed dose
Giardia FBPA inh = inhibitors of Giardia lamblia fructose-1,6-bisphosphate aldolase; purified Giardia FBPA; Potency, µM (top dose mostly 59.6 µM), most hits filed as inhibitors; hit rate 0.71% among 290,000; AID 2451; also: nearly all actives have a fitted effect of over 55% in size
Target sequence (A8B2U2 whole entry, looked up): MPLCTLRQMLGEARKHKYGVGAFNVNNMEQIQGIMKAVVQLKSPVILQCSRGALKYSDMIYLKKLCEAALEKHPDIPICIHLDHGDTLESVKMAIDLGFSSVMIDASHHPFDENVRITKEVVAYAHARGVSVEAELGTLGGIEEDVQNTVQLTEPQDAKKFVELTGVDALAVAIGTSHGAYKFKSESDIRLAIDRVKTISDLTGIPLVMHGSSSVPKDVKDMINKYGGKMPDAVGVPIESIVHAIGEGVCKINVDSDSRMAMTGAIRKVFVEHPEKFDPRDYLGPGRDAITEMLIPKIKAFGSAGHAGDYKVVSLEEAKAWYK
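40 nM FBPA preincubated 10 min at RT with compound (up to 57.5 uM final), then substrate plus GAPDH/TPI/NAD/arsenate coupling and diaphorase/resazurin added. Fluorescence read after 20 min at RT, 525/598 nm.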
Pf growth 96h = P. falciparum growth inhibition at 96 hours; P. falciparum luciferase reporter growth, 96 h; Potency, µM (highest dose often 28.7 µM), most hits filed as inhibitors; hit rate 6.9% among 320,000
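Readout is luminescence from an integrated firefly luciferase in P. falciparum. Red cells, 2% hematocrit and 0.05% parasitemia final, were cultured with compound through two parasite generations (96 hours) at 37 C, 5% CO2.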
A number is an active result; i = inactive; ? = inconclusive; nt = not tested or not shown; [ ] = another dose, or the depositor's remark. Unless noted, calls follow the shape of the dose curve; as a rule, active = well fitted curve in the direction sought with a large enough effect; inconclusive = small, poorly fitted or top-dose-only effect, or another doubt; inactive = no such curve, though single readings can be large; an effect the other way counts as inactive or inconclusive.

SMILES	NS1 inh	Shiga toxin inh	Pf growth 48h	CHX counter	Giardia FBPA inh	Pf growth 96h
COc1ccc(C2(c3ccc(O)cc3O)CC(c3ccccc3Cl)NC(=S)N2)cc1 (stereo not given)	i	i	12µM	i	i	i
Cc1ccc2oc(C(=O)N(Cc3ccc(N(C)C)cc3)C3CCS(=O)(=O)C3)c(C)c2c1 (stereo not given)	i	i	?	16	nt	4.7µM
Cc1nc2ccccc2c(=O)n1NC(=O)c1cccc(Cl)c1	i	i	nt	i	i	i
Cn1cccc1C(=O)OCc1cc(Cl)cc2c1OCOC2	i	145.1	i	61.6	i	i
O=Cc1c(-c2ccccc2)nc2ccccn12	i	i	i	i	i	13µM
OC[C@@H](O)C(O)[C@@H](O)CO (stereo not given in full)	nt	i	nt	i	i	nt
Cc1cccc(NC(=O)C[n+]2cccc(C)c2)c1	i	nt	?	i	i	0.66µM
CC1=NN(c2ccccc2)C(=O)C1/C=C1/NC(=S)NC1=O (stereo not given)	i	i	i	i	i	i
Cc1ccc(CNC(=O)CSc2c3c(nc4cc(Cl)ccc24)CCCC3)o1	i	i	14.7µM	i	i	i
C[C@@H]1OC(O[C@H]2[C@H](Oc3cc(O)c4c(=O)c(O)c(-c5ccc(O)cc5)oc4c3)O[C@H](CO)[C@@H](O)[C@@H]2O)[C@H](O)[C@H](O)[C@H]1O (stereo not given in full)	nt	i	nt	i	i	nt
COc1cccc(/C=C/c2ccccn2)c1O	i	110	i	50	i	i
CCO[C@@H]1OC(C(=O)NCc2ccccc2)=C[C@H](c2coc3ccccc3c2=O)[C@H]1CCCO	i	i	?	i	i	?
Cc1cc(C)c2nc(NNC(=O)c3ccc(S(=O)(=O)N4CC(C)CC(C)C4)cc3)sc2c1 (stereo not given)	i	i	2.6µM	i	i	1.9µM
CCOC(=O)Nc1ccc2nc(N3CCCCCC3)sc2c1	i	125.6	i	34.3	i	i
CCc1ccccc1-n1nnnc1-c1cnccc1C(F)(F)F	i	i	i	i	i	i
CC(C)(CO)CNC(=O)CCc1nnc(CCCc2ccccc2)o1	i	i	i	22	i	?
Cc1c(I)c(=O)n(-c2ccccc2)n1C	nt	i	i	i	i	i
Cc1csc(=N)n1-c1ccc(Cl)cc1	i	176	i	59	i	i
Cn1c(=O)[nH]c(=O)c2c1nc(SCCN1CCCCC1)n2Cc1ccccc1	i	i	?	i	i	i
CCOc1ccc(C(=O)Nc2ccc3c(c2)OCO3)cc1OCC	i	i	i	i	i	nt
Cc1ccc(-c2csc3ncnc(Cl)c23)cc1	i	i	1.47µM	i	i	2.62µM
CC1CCN(S(=O)(=O)c2ccc3c(c2)CC(C)N3C(=O)C2CCC2)CC1 (stereo not given)	i	i	i	i	i	i
COc1ccccc1NC(=O)NCCc1c[nH]c2ccccc12	i	i	i	i	i	i
CC1(C)CC(=O)C2=C(C1)OC(N)=C(C#N)C2c1ccccc1OC(=O)N1CCOCC1 (stereo not given)	i	i	i	i	i	5.86µM
CC1Cc2nc(SCC(=O)NCc3ccco3)n(Cc3ccccc3)c(=O)c2S1 (stereo not given)	i	36	?	i	i	?
SMILES	NS1 inh	Shiga toxin inh	Pf growth 48h	CHX counter	Giardia FBPA inh	Pf growth 96h
COc1ccc(-c2csc(NC(=O)c3ccco3)n2)cc1	i	50	i	55	i	i
CCOc1ccccc1CN1CCNC(=O)C1CC(=O)NCc1cc(C)n(C)n1 (stereo not given)	i	i	i	i	nt	2.08µM
CC(=O)c1cccc(NC(=S)N2CCN(S(=O)(=O)c3ccc(F)cc3)CC2)c1	i	i	?	19.2	nt	?
Cc1ccc(S(=O)(=O)N(C)CC(=O)N2CC(C)OC(C)C2)cc1 (stereo not given)	i	i	i	i	nt	i
Cc1nc(N2CCN(C)CC2)c2sc(=S)n(C)c2n1	i	i	nt	i	i	9.3µM
CN1C(=O)CSc2ccc(NC(=O)Nc3ccccn3)cc21	i	i	nt	50	i	i
Brc1ccc(N=NNc2ccccc2)cc1	i	92	i	35	i	i
COc1ccc(NC(=O)CSc2ccccn2)cc1OC	i	i	i	i	i	i
CCNc1ncc2nc(-c3ccccc3)c(=O)n(C)c2n1	nt	nt	nt	nt	i	nt
CC1CCN(C(=O)c2[nH]cnc2C(=O)Nc2nccs2)CC1	nt	nt	i	nt	nt	i

Assay outcomes from PubChem BioAssay.
